Compounds with a hit are over-represented: about 14% of the library has one in this group of screens.
Sm TGR inh: blocks Schistosoma mansoni thioredoxin glutathione reductase; Potency, µM (series often up to 114 µM), without a hit: at the highest dose activity change, negative = inhibition, actives largely listed as inhibitors; AID 485364; purified TGR, DTNB reduction, TNB absorbance 405 nm; 360,000 tested, 3% active; Q962Y6; further: potency means the concentration at half of the fitted maximal effect; nearly all actives have a fitted effect of over 60% in size
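TGR 20 nM + NADPH 100 uM (dispensed conc.), cpd preinc 15 min RT; start with NADPH (500 uM addition) then DTNB (15 mM addition). Kinetic TNB absorbance, 405 nm filter. Four-parameter Hill fit across titration.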
Pf growth 48h: P. falciparum growth inhibition at 48 hours (one generation); P. falciparum luciferase growth in erythrocytes, 48 h; Potency, µM (titrated, usually from 28.7 µM), inactives show top-dose activity change, negative = inhibition, most hits filed as inhibitors; 310,000 tested, 5.9% active; further: potency means the concentration at half of the fitted maximal effect
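Growth was read as firefly luciferase luminescence after a 48 h, 37 C, 5% CO2 exposure of compounds to reporter-bearing P. falciparum cultures (0.1% parasitemia, 2% hematocrit final) in Albumax-supplemented RPMI 1640.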
FBPA Giardia inh: inhibitors of Giardia lamblia fructose-1,6-bisphosphate aldolase; A8B2U2; 290,000 tested, 0.71% active; Potency, µM (top dose mostly 59.6 µM), for the others: at the highest dose activity, negative = inhibition, usual class: inhibitors; AID 2451; purified Giardia FBPA; further: potency means the concentration at half of the fitted maximal effect; nearly all actives have a fitted effect of over 55% in size
Target sequence (A8B2U2 whole entry, looked up): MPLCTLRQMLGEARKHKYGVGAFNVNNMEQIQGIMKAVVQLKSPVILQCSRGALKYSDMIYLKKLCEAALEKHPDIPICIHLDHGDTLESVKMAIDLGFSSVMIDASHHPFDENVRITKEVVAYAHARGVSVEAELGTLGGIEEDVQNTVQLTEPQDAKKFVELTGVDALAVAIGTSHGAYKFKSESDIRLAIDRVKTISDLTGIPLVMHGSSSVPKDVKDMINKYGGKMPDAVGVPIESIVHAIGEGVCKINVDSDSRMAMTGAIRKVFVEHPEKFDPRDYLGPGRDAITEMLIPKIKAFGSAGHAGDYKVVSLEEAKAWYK
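Giardia FBPA (40 nM reagent) was preincubated 10 min at RT with compound (up to 57.5 uM final), then substrate plus GAPDH/TPI/NAD/arsenate coupling system with diaphorase/resazurin was added; resorufin fluorescence (525/598 nm) was read after 20 min.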
HCMV inh: blocks human cytomegalovirus replication; HFF cells, HCMV-luciferase reporter, 72 h; stronger effect = lower value; activity change, negative = inhibition, % at 57.5 µM; 410,000 tested, 4.5% active; AID 1259415; in the data active means activity change below about -60%; inconclusive means no clear call, values can overlap the other calls; inactive means above about -39%
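After 16 h attachment at 37C, HFF cells received test compound and HCMV-luciferase (1 PFU/cell); reporter luminescence read 72 h later, data normalized against buffer-only and known inhibitor Salinomycin.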
Pf growth 96h: inhibits malaria parasite growth, 96 h; P. falciparum luciferase reporter growth, 96 h; Potency, µM (series often up to 28.7 µM), without a hit: at the highest dose activity change, negative = inhibition, actives largely listed as inhibitors; AID 504834; 320,000 tested, 6.9% active; further: potency means the concentration at half of the fitted maximal effect
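Readout is luminescence from an integrated firefly luciferase in P. falciparum. Red cells, 2% hematocrit and 0.05% parasitemia final, were cultured with compound through two parasite generations (96 hours) at 37 C, 5% CO2.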
An asterisk follows results filed as active; ? = inconclusive; . = no result shown; [ ] = another dose, or the depositor's remark. Unless noted, the call rests on the fitted dose curve; in most records, active means well fitted curve in the direction sought with a large enough effect; inconclusive means small, poorly fitted or top-dose-only effect, or another doubt; inactive means no such curve, though single readings can be large; an effect the other way counts as inactive or inconclusive. On the % scale 0 is the no-effect control and ±100 the full control effect.

SMILES | Sm TGR inh | Pf growth 48h | FBPA Giardia inh | HCMV inh | Pf growth 96h
Cn1c(-c2cccnc2)cc2cnc(Nc3ccc4c(c3)OCO4)cc21 | . | . | . | 21.9 | .
Cn1ccnc1Sc1nc(Nc2cccc(Cl)c2)nc(N2CCOCC2)n1 | 1.4% | 8.28µM* | -0.9% | 43.4 | .
FC(F)(F)c1nc(NCc2cccnc2)c2ccccc2n1 | -10.9% | 48.4% | 4.9% | -61.9* | 10.3%
COc1ccc(CCN2C(=O)c3cccc4cccc(c34)C2=O)cc1OC | 0.8% | 3.5% | 2.8% | -35.8 | ?
CCOC(=O)N1CCC(N2CCN(Cc3ccccc3)C(CCO)C2)CC1 (centres undefined) | 15.8µM* | 7.9% | 3.7% | -15.7 | ?
COC(=O)Cn1c(CCC(=O)O)ccc1-c1ccccc1 | ? | . | 2.0% | -13.0 | 8.28µM*
Cc1cc(=O)n2nc(N3CCCC(C(=O)N4CCOCC4)C3)sc2n1 (centres undefined) | -1.6% | 1.0% | -9.3% | -7.8 | 11.7µM*
N=C(SC1CC(=O)N(c2ccc(F)cc2)C1=O)N1N=C(c2ccccc2)CC1c1ccccc1 (centres undefined) | 0.1% | 2.08µM* | 5.0% | -29.6 | 33.3%
CCOC(=O)c1cc(S(=O)(=O)Nc2cc(OC)ccc2OC)[nH]n1 | -0.2% | . | . | -0.2 | .
COc1ccc(CCNC(=O)C(C)c2ccc([N+](=O)[O-])cc2)cc1 (centres undefined) | 8.5% | -10.3% | 6.3% | ? | 8.28µM*
COc1cccc2sc(Nc3nnc(-c4ccccc4Cl)o3)nc12 | -6.1% | 9.28µM* | ? | -60.2* | 1.31µM*
Nc1nc(N)c(C=Nc2ccc(Br)cc2)c(Nc2ccc(Br)cc2)n1 | -9.1% | 0.586µM* | -13.1% | -37.0 | 0.329µM*
CC1Nc2ncnc(N3CCOCC3)c2N(Cc2ccc(Cl)cc2)C1=O (centres undefined) | ? | ? | . | -9.3 | ?
FC(F)(F)c1cccc(CNC2CCN(Cc3ccccc3)CC2)c1 | 1.3% | 2.62µM* | -23.2% | 7.8 | ?
COc1ccc(CN=Cc2[nH]c3ccc(Br)c(Cl)c3c2O)cc1 | ? | 3.7µM* | ? | 40.2 | ?
COc1cccc(N/C(N)=N/c2nc(CSc3ccccn3)cc(=O)[nH]2)c1 | 2.6% | 2.3% | -5.6% | . | -18.2%
CC1(Oc2cccc(F)c2)CCN(Cc2ccc3ccccc3c2)C1 (centres undefined) | . | . | . | -6.5 | .
NC(=S)NNc1cccc2cccnc12 | 1.3% | 7.38µM* | ? | 11.6 | ?
COc1ccc(N(C(C)=O)S(=O)(=O)c2cccc3cccnc23)cc1 | 5.5% | -20.2% | 4.9% | 25.2 | -4.2%
COc1ccc(CN(C(=O)CN2C(=O)NC3(CCC(C)CC3)C2=O)C(C)Cc2cccs2)cc1 (centres undefined) | 1.5% | 9.28µM* | . | -4.5 | 11.7µM*
Cc1oc(-c2cccs2)nc1CN1CCN(Cc2ccc(F)c(F)c2)C(CCO)C1 (centres undefined) | -28.8% | ? | -0.1% | -16.0 | ?
CN1CCC(CO)(Cc2ccccc2)CC1 | 0.9% | 35.1% | 1.6% | -36.8 | 3.7µM*
Cc1ccccc1CS(=O)(=O)c1ccc(C(=O)N2CCC(C)CC2)cc1[N+](=O)[O-] | 89.1µM* | 13.4% | 0.6% | ? | ?
CCOC(=O)CSc1nnc(CSc2nc(C)cc(C)n2)n1Cc1ccco1 | 44.7µM* | -7.2% | 0.6% | 18.6 | -19.2%
CCc1nc2ccccc2c(C(=O)OCC(=O)NCc2ccc3c(c2)OCO3)c1C | -4.1% | -11.3% | -4.1% | ? | ?
SMILES | Sm TGR inh | Pf growth 48h | FBPA Giardia inh | HCMV inh | Pf growth 96h
Cc1ccccc1NC(=O)CSc1nc2c(c(=O)n(C)c(=O)n2C)n1Cc1ccccc1F | 8.7% | . | . | 0.3 | .
CN(C)S(=O)(=O)n1cc(/C=C(\NC(=O)c2ccccc2Cl)C(=O)N2CCCC2)c2ccccc21 | -21.6% | ? | 6.9% | ? | -17.1%
CCn1c(SCC(=O)c2ccccc2)nnc1-c1ccoc1C | 0.0% | 45.9% | -11.6% | -7.7 | 0.0%
O=S1(=O)N[C@@H](Cc2ccccc2)COc2cc(Br)ccc21 | . | . | . | -21.1 | .
O=C(Nc1ccc(Nc2ccccc2)cc1)N1CCOCC1 | -8.2% | 2.5% | -1.2% | -63.4* | .
Cc1cc(C(=O)NCC(c2ccco2)N(C)C)no1 (centres undefined) | -26.2% | 10.2% | 1.7% | -27.5 | 9.28µM*
C=CCNC1=C(Cl)C(=O)c2ccccc2C1=O | 44.7µM* | 2.94µM* | ? | 68.4 | 15.8%
CN1C(=O)NC(c2cccc([N+](=O)[O-])c2)C2=C1CCCC2=O (centres undefined) | 1.0% | -19.4%[0.00184 µM] | 13.2% | 33.9 | 2.4%
Cc1cc(C)nc(/N=C(\N)Nc2cccc([N+](=O)[O-])c2)n1 | -3.3% | ? | -8.0% | -18.3 | 10.4µM*
CCCOc1ccc(C(=O)NC(=S)N2CCN(c3cc4c(cc3F)c(=O)c(C(=O)O)cn4CC)CC2)cc1 | -6.9% | 14.7µM* | 9.1% | -19.8 | 6.7%
Cc1ccc(SCC(=O)Nc2ccc(N3CCOCC3)cc2)c(C)c1 | -8.8% | -4.6% | 7.4% | -8.1 | ?
CCc1nnc(NS(=O)(=O)c2ccc(NC(=O)/C=C/C(=O)O)cc2)s1 | 5.62µM* | 20.0% | -26.8% | 86.2 | ?
CC1=CC2OC3CC4OC(=O)C=CC=CC(C(C)O)OCC(O)C5(C)OC5C(=O)OCC2(CC1O)C4(C)C31CO1 (centres undefined) | . | . | . | -97.6* | .
COCCNCC(=O)Nc1ccc(C)c(S(=O)(=O)N2CCCCC2)c1 | 6.2% | -2.5% | ? | -5.4 | -2.7%
COc1ccccc1Cn1c(SCC(=O)C(C)(C)C)nc2ccccc2c1=O | 19.1% | . | . | -4.3 | .
COC(=O)Nc1ccc(Cl)c(Cl)c1 | . | . | -8.0% | . | .
CCCC(C)(C)C(=O)N1CCC1(C)C(=O)NS(=O)(=O)c1ccc(Br)cc1 (centres undefined) | . | . | . | 1.4 | .
Cc1cc(=O)oc2cc(OCC(=O)c3ccc4c(c3)NC(=O)CO4)ccc12 | 1.9% | 33.3% | -1.8% | 6.8 | 2.5%
Cc1ccc(N(C)C(=O)c2ccc(CNc3c(N4CCC(C)CC4)c(=O)c3=O)cc2)cc1 | 13.9% | 9.28µM* | 5.2% | -30.9 | ?
Cc1ccc(F)cc1-c1cc(C(=O)NCc2cc(C(F)(F)F)cc(C(F)(F)F)c2)[nH]n1 | . | . | . | 14.8 | .
CC(C)OCCCN1CN(S(=O)(=O)c2cccc(Cl)c2)c2nc3ccccc3nc21 | 7.3% | ? | 1.9% | 30.9 | 9.28µM*
O=C1C(Cl)=C(NCc2cccnc2)C(=O)c2ccccc21 | 44.7µM* | 9.28µM* | -19.4% | -28.0 | 8.28µM*
Cc1ccc(S(=O)(=O)N=Nc2c(O)[nH]c3ccccc23)cc1 | -20.9% | 5.2% | ? | 1.5 | 11.7µM*
CCCCN1C(=O)/C(=C/c2ccc(N3CCCCCC3)cc2)C(=O)NC1=S | ? | 5.4% | 5.5% | . | -6.5%
CC(C)c1ccc(NC(=O)c2n[nH]c(=O)c3ccccc23)cc1 | 7.9% | 107.8% | 2.7% | -5.2 | 8.28µM*
COc1ccc(C2=Cc3ccccc3C(CC(=O)C3CC3)N2c2ccc(C#CCCO)cc2)cc1 (centres undefined) | . | . | . | -21.8 | .
